Assay results taken from PubChem BioAssay AID1159580 (chemical genetic matrix, 2015).
Values joined by “and” are separate entries in the source; they are usually repeats but may differ in a detail not shown here. Equal entries are not always repeated. Out of some 5,500 compounds screened, about 2,000 (36%) were called active. Roughly 18% stayed inconclusive and do not appear here. No stated cut-off is given here; in the data, active means normalized growth mostly below about 0.91 (no sharp cut-off); inconclusive means no clear call, values can overlap the other calls; inactive means mostly above about 0.92. The list shows a part of the results.

Experiment: chemical genetic growth profiling, strain panel (AID 1159580);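 further: tested at 20 µM; growth read once vehicle control cultures reached saturation at 30 °C; 1 = growth at the plate median or of vehicle wells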
Conditions: growth OD

Measured: normalized growth

Cc1ccc(O)c(C(CCN(C(C)C)C(C)C)c2ccccc2)c1 (configuration not stated)
inactive: S. cerevisiae deletion strains, locus YAL013W, strain DEP1, stronger effect = lower value 1.01 | S. cerevisiae deletion strains, locus YBR021W, strain FUR4, stronger effect = lower value 1 | S. cerevisiae deletion strains, locus YBR229C, strain ROT2, stronger effect = lower value 1.01 | S. cerevisiae deletion strains, locus YCL029C, strain bik1, stronger effect = lower value 0.998 | S. cerevisiae deletion strains, locus YDL035C, strain GPR1, stronger effect = lower value 1.01 | S. cerevisiae deletion strains, locus YDL074C, strain BRE1, stronger effect = lower value 1.03 | S. cerevisiae deletion strains, locus YDL101C, strain DUN1, stronger effect = lower value 1.01 | S. cerevisiae deletion strains, locus YDL134C, strain PPH21, stronger effect = lower value 1.02 | S. cerevisiae deletion strains, locus YDL185W, strain tfp1, stronger effect = lower value 0.989 | S. cerevisiae deletion strains, locus YDL192W, strain arf1, stronger effect = lower value 1 | S. cerevisiae deletion strains, locus YDR101C, strain arx1, stronger effect = lower value 0.988 | S. cerevisiae deletion strains, locus YDR150W, strain NUM1, stronger effect = lower value 1.01 | S. cerevisiae deletion strains, locus YDR162C, strain NBP2, stronger effect = lower value 1 | S. cerevisiae deletion strains, locus YDR318W, strain mcm21, stronger effect = lower value 0.991 | S. cerevisiae deletion strains, locus YDR388W, stronger effect = lower value 0.983 | S. cerevisiae deletion strains, locus YDR502C, strain sam2, stronger effect = lower value 0.996 | S. cerevisiae deletion strains, locus YEL061C, strain CIN8, stronger effect = lower value 1.01 | S. cerevisiae deletion strains, locus YER110C, stronger effect = lower value 0.995 | S. cerevisiae deletion strains, locus YER155C, strain BEM2, stronger effect = lower value 1.01 | S. cerevisiae deletion strains, locus YER167W, strain BCK2, stronger effect = lower value 0.994 | S. cerevisiae deletion strains, locus YGL078C, strain dbp3, stronger effect = lower value 0.996 | S. cerevisiae deletion strains, locus YGL086W, strain mad1, stronger effect = lower value 0.995 | S. cerevisiae deletion strains, locus YGL248W, strain PDE1, stronger effect = lower value 1 | S. cerevisiae deletion strains, locus YGR078C, strain PAC10, stronger effect = lower value 1.01 | S. cerevisiae deletion strains, locus YGR135W, strain pre9, stronger effect = lower value 0.985 | S. cerevisiae deletion strains, locus YGR229C, strain SMI1, stronger effect = lower value 0.995 | S. cerevisiae deletion strains, locus YGR252W, strain gcn5, stronger effect = lower value 1 | S. cerevisiae deletion strains, locus YHR030C, strain SLT2, stronger effect = lower value 1.01 and 1.03 | S. cerevisiae deletion strains, locus YHR079C, strain IRE1 (second series), stronger effect = lower value 0.988 | S. cerevisiae deletion strains, locus YHR079C, strain IRE1, stronger effect = lower value 0.981 | S. cerevisiae deletion strains, locus YHR094C, strain hxt1, stronger effect = lower value 0.987 | S. cerevisiae deletion strains, locus YHR129C, strain ARP1, stronger effect = lower value 1.02 | S. cerevisiae deletion strains, locus YHR200W, strain rpn10, stronger effect = lower value 0.982 | S. cerevisiae deletion strains, locus YIL066C, strain RNR3, stronger effect = lower value 1.02 | S. cerevisiae deletion strains, locus YIL073C, strain SPO22, stronger effect = lower value 0.967 | S. cerevisiae deletion strains, locus YIL125W, strain kgd1, stronger effect = lower value 0.985 | S. cerevisiae deletion strains, locus YIR030C, strain dcg1, stronger effect = lower value 0.993 | S. cerevisiae deletion strains, locus YJL095W, strain BCK1, stronger effect = lower value 1.01 | S. cerevisiae deletion strains, locus YJL134W, strain LCB3, stronger effect = lower value 1 | S. cerevisiae deletion strains, locus YJL168C, strain set2, stronger effect = lower value 0.99 | S. cerevisiae deletion strains, locus YJL187C, strain SWE1 (second series), stronger effect = lower value 1.01 | S. cerevisiae deletion strains, locus YJR043C, strain POL32, stronger effect = lower value 1 | S. cerevisiae deletion strains, locus YJR066W, strain TOR1, stronger effect = lower value 0.958 | S. cerevisiae deletion strains, locus YJR075W, strain HOC1, stronger effect = lower value 1 | S. cerevisiae deletion strains, locus YKL009W, strain mrt4, stronger effect = lower value 1 | S. cerevisiae deletion strains, locus YKL068W, stronger effect = lower value 0.986 | S. cerevisiae deletion strains, locus YKL085W, strain MDH1 (second series), stronger effect = lower value 0.99 | S. cerevisiae deletion strains, locus YKL085W, strain MDH1, stronger effect = lower value 0.99 | S. cerevisiae deletion strains, locus YKL190W, strain CNB1, stronger effect = lower value 1.01 | S. cerevisiae deletion strains, locus YKR001C, strain vps1, stronger effect = lower value 0.999 | S. cerevisiae deletion strains, locus YLR039C, strain RIC1, stronger effect = lower value 1.06 | S. cerevisiae deletion strains, locus YLR058C, strain SHM2, stronger effect = lower value 1.01 | S. cerevisiae deletion strains, locus YLR102C, strain apc9, stronger effect = lower value 0.992 | S. cerevisiae deletion strains, locus YLR113W, strain HOG1, stronger effect = lower value 1.03 | S. cerevisiae deletion strains, locus YLR262C, strain YPT6, stronger effect = lower value 1.05 | S. cerevisiae deletion strains, locus YLR268W, strain sec22, stronger effect = lower value 0.984 | S. cerevisiae deletion strains, locus YLR330W, strain CHS5, stronger effect = lower value 1.01 | S. cerevisiae deletion strains, locus YLR342W, strain FKS1 (second series), stronger effect = lower value 1.01 | S. cerevisiae deletion strains, locus YLR371W, strain rom2, stronger effect = lower value 0.972 | S. cerevisiae deletion strains, locus YLR418C, strain cdc73, stronger effect = lower value 0.982 | S. cerevisiae deletion strains, locus YML016C, strain PPZ1, stronger effect = lower value 1.02 | S. cerevisiae deletion strains, locus YML032C, strain rad52, stronger effect = lower value 0.986 | S. cerevisiae deletion strains, locus YML124C, strain tub3, stronger effect = lower value 0.991 | S. cerevisiae deletion strains, locus YMR078C, strain ctf18, stronger effect = lower value 0.978 | S. cerevisiae deletion strains, locus YMR223W, strain ubp8, stronger effect = lower value 0.996 | S. cerevisiae deletion strains, locus YMR263W, strain SAP30, stronger effect = lower value 1.01 | S. cerevisiae deletion strains, locus YMR307W, strain GAS1, stronger effect = lower value 0.993 | S. cerevisiae deletion strains, locus YNL067W, strain RPL9B, stronger effect = lower value 1.01 | S. cerevisiae deletion strains, locus YNL128W, strain TEP1, stronger effect = lower value 1 | S. cerevisiae deletion strains, locus YNL153C, strain GIM3, stronger effect = lower value 1.01 | S. cerevisiae deletion strains, locus YNL183C, strain NPR1, stronger effect = lower value 0.961 | S. cerevisiae deletion strains, locus YNL233W, strain BNI4, stronger effect = lower value 1.01 | S. cerevisiae deletion strains, locus YNL250W, strain rad50, stronger effect = lower value 0.981 | S. cerevisiae deletion strains, locus YNL271C, strain bni1, stronger effect = lower value 0.997 | S. cerevisiae deletion strains, locus YNL298W, strain CLA4, stronger effect = lower value 0.974 | S. cerevisiae deletion strains, locus YNL307C, strain MCK1, stronger effect = lower value 0.996 | S. cerevisiae deletion strains, locus YNL322C, strain KRE1, stronger effect = lower value 1 | S. cerevisiae deletion strains, locus YNR052C, strain pop2, stronger effect = lower value 0.988 | S. cerevisiae deletion strains, locus YOL006C, strain TOP1, stronger effect = lower value 1.05 | S. cerevisiae deletion strains, locus YOL012C, strain htz1 0.768 | S. cerevisiae deletion strains, locus YOL147C, strain pex11, stronger effect = lower value 0.986 | S. cerevisiae deletion strains, locus YOR061W, strain CKA2, stronger effect = lower value 1.02 | S. cerevisiae deletion strains, locus YOR069W, strain VPS5, stronger effect = lower value 1.01 | S. cerevisiae deletion strains, locus YOR136W, strain idh2, stronger effect = lower value 0.983 | S. cerevisiae deletion strains, locus YOR144C, strain elg1, stronger effect = lower value 0.981 | S. cerevisiae deletion strains, locus YOR184W, strain ser1, stronger effect = lower value 1 | S. cerevisiae deletion strains, locus YOR231W, strain MKK1, stronger effect = lower value 1 | S. cerevisiae deletion strains, locus YOR316C, strain cot1, stronger effect = lower value 0.985 | S. cerevisiae deletion strains, locus YPL055C, strain LGE1, stronger effect = lower value 1.01 | S. cerevisiae deletion strains, locus YPL241C, strain CIN2, stronger effect = lower value 1.01 | S. cerevisiae deletion strains, locus YPL256C, strain CLN2, stronger effect = lower value 0.992 | S. cerevisiae deletion strains, locus YPR119W, strain clb2, stronger effect = lower value 0.98 | S. cerevisiae deletion strains, locus YPR141C, strain kar3, stronger effect = lower value 0.985 | S. cerevisiae deletion strains, locus YPR163C, strain tif3, stronger effect = lower value 0.977 | S. cerevisiae deletion strains, locus YPR167C, strain met16, stronger effect = lower value 0.988 | S. cerevisiae deletion strains, strain wtn01, stronger effect = lower value 0.988 | S. cerevisiae strains, strain wild type, stronger effect = lower value 1
